Source: PubChem BioAssay (EPA / NIEHS)
“And” between values parts separate entries of the source, which are not always exact repeats. Equal entries are not always repeated. Results filed as inconclusive are left out. Where a structure was tested more than once in an assay, its records may differ in their call. The source made the active and inactive calls. The calls were made as follows, unless noted: active = hit-call score of the fitted dose curve at least 0.9, where 1 is the maximum; inactive = score below 0.9.

Tests used:
[1] = CCTE_Mundy_HCI_hNP1_Casp3_7: CCTE's Caspase-Glo 3/7 Assay in human neuroprogenitor cells for Apoptosis, Mundy Lab (AID 2284240)
Method in brief: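 Luminescent caspase-3/7 readout, 26.5 h post-dose, in human neural progenitor cells from WA09 embryonic stem cells. Cells grew 40–44 h at 37 °C, 5% CO2 before chemical addition. Activity analysed as signal increase over DMSO baseline.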

[2] = CCTE_Mundy_HCI_hNP1_CellTiter: CCTE's Cell Titer-Glo 2 Assay in human neuroprogenitor cells for Viability, Mundy Lab (AID 2284241; active = hit-call score of the fitted dose curve at least 0.9, where 1 is the maximum)
Method in brief: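 Viability read as luminescent ATP content (CellTiter-Glo, 30 min room temperature) twenty-four hours after dosing, relative to DMSO. Cells: WA09-derived hNP1 neuroprogenitors on poly-L-ornithine/laminin, plated 40 to 44 hours before chemical.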

[3] = read-out: Actin alpha 1 (ACTA1), ACTA1 (gene 58); test: BSK_MyoF_ACTA1: BioMAP Diversity Plus: MyoF Assay for Actin alpha 1 (ACTA1) Biomarker Activity (AID 2284244); settings: primary human lung fibroblasts
Method in brief: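 ELISA read-out of a-SMA in primary human lung fibroblast cultures, 24 h post-dosing. Activity scored in the positive direction versus DMSO baseline.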

[4] = read-out: Interleukin 2 (IL2), IL2 (gene 3558); test: BSK_BT_xIL2: BioMAP Diversity Plus: BT Assay for Interleukin 2 (IL2) Biomarker Activity (AID 2284245); settings: primary human B cells with PBMC
Method in brief: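 Readout: supernatant IL-2 via Luminex xMAP after 24 h chemical dosing of a B cell/PBMC primary human co-culture. DMSO serves as negative control and baseline; increases in signal were fitted.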

[5] = read-out: Basic fibroblast growth factor (bFGF), FGF2 (gene 2247); test: BSK_MyoF_bFGF: BioMAP Diversity Plus: MyoF Assay for Basic fibroblast growth factor (bFGF) Biomarker Activity (AID 2284246); settings: primary human lung fibroblasts
Method in brief: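 Primary human lung fibroblast culture, 24 h compound exposure; ELISA read-out of bFGF. Positive-direction fit vs DMSO baseline. Cytotoxicity: SRB stain (0.1% SRB, 10% TCA fixation, 560 nm) in parallel wells.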

[6] = read-out: Collagen IV, COL4A1 (gene 1282); test: BSK_MyoF_CollagenIV: BioMAP Diversity Plus: MyoF Assay for Collagen IV Biomarker Activity (AID 2284247); settings: primary human lung fibroblasts
Method in brief: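 ELISA read-out of Collagen IV in lung fibroblast cultures, 24 h post-dosing; gain of signal relative to DMSO vehicle baseline defines activity.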

[7] = read-out: Plasminogen activator inhibitor-1 (PAI1), SERPINE1 (gene 5054); test: BSK_MyoF_PAI1: BioMAP Diversity Plus: MyoF Assay for Plasminogen activator inhibitor-1 (PAI1) Biomarker Activity (AID 2284256); settings: primary human lung fibroblasts
Method in brief: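 Activity reflects increased PAI-1, determined by ELISA and compared with DMSO, in human lung fibroblasts treated for 24 h.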

[8] = read-out: Interleukin-8 (IL8), CXCL8 (gene 3576); test: BSK_MyoF_IL8: BioMAP Diversity Plus: MyoF Assay for Interleukin-8 (IL8) Biomarker Activity (AID 2284261); settings: primary human lung fibroblasts
Method in brief: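 In this multiplexed primary-cell system, fibroblasts from human lung are treated with chemicals, and IL-8 is detected by ELISA at 24 h, with DMSO serving as the negative reference.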

[9] = read-out: Vascular cell adhesion molecule 1 (VCAM1), VCAM1 (gene 7412); test: BSK_BF4T_VCAM1: BioMAP Diversity Plus: BF4T Assay for Vascular cell adhesion molecule 1 (VCAM1) Biomarker Activity (AID 2284249); settings: primary human bronchial epithelial cells with fibroblasts
Method in brief: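 Cell-surface VCAM-1 quantified by ELISA after 24 h chemical exposure of human bronchial epithelial/dermal fibroblast co-cultures, with SRB staining in parallel wells for cytotoxicity; DMSO baseline, positive-direction fitting.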

[10] = read-out: Interferon-inducible T-cell alpha chemoattractant (ITAC), CXCL11 (gene 6373); test: BSK_hDFCGF_ITAC: BioMAP Diversity Plus: hDFCGF Assay for Interferon-inducible T-cell alpha chemoattractant (ITAC) Biomarker Activity (AID 2284251); settings: primary human foreskin fibroblasts
Method in brief: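 Measured by ELISA, the chemokine level serves as the endpoint in human skin fibroblast primary cultures 24 h after compound addition. Increases relative to DMSO-treated wells define activity.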

[11] = read-out: Monocyte Chemoattractant Protein-1 (MCP1), CCL2 (gene 6347); test: BSK_IMphg_MCP1: BioMAP Diversity Plus: IMphg Assay for Monocyte Chemoattractant Protein-1 (MCP1) Biomarker Activity (AID 2284253); settings: primary human endothelial cells with macrophages
Method in brief: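 ELISA readout of MCP-1 at 24 hours in IMphg co-cultures of venular endothelial cells and macrophages, normalised to DMSO; parallel cultures stained with sulforhodamine B for overt cytotoxicity.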

[12] = read-out: Interleukin-8 (IL8), CXCL8 (gene 3576); test: BSK_KF3CT_IL8: BioMAP Diversity Plus: KF3CT Assay for Interleukin-8 (IL8) Biomarker Activity (AID 2284254); settings: primary human keratinocytes with fibroblasts
Method in brief: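 ELISA detection of IL-8 from a human skin co-culture, keratinocytes with foreskin fibroblasts, at 24 h following chemical exposure, with gain of signal scored against DMSO controls.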

[13] = read-out: Macrophage Inflammatory Protein-1 Alpha (MIP1a), CCL3 (gene 6348); test: BSK_IMphg_MIP1a: BioMAP Diversity Plus: IMphg Assay for Macrophage Inflammatory Protein-1 Alpha (MIP1a) Biomarker Activity (AID 2284255); settings: primary human endothelial cells with macrophages
Method in brief: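 MIP-1a protein levels were quantified by ELISA after 24 h treatment of human endothelial cell–macrophage co-cultures, compared with DMSO. Parallel cultures were fixed with TCA and stained with 0.1% SRB to gauge overt cytotoxicity.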

CD69, CD69 (gene 969) = test: BSK_IMphg_CD69: BioMAP Diversity Plus: IMphg Assay for CD69 Biomarker Activity (AID 2284257); settings: primary human endothelial cells with macrophages
Method in brief: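 Readout is ELISA for CD69 in primary human venular endothelial cell/macrophage co-culture, taken at 24 h post-dosing. SRB staining of parallel cultures gauged overt cytotoxicity; signal increase versus DMSO defined activity.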

[14] = read-out: Eotaxin 3, CCL26 (gene 10344); test: BSK_BF4T_Eotaxin3: BioMAP Diversity Plus: BF4T Assay for Eotaxin 3 Biomarker Activity (AID 2284258); settings: primary human bronchial epithelial cells with fibroblasts
Method in brief: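 ELISA measurement of Eotaxin-3 after 24 h chemical exposure in a bronchial epithelial/dermal fibroblast co-culture, with DMSO as baseline. Parallel SRB staining (0.1% SRB after 10% TCA fixation, 560 nm) flagged overt cytotoxicity.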

[15] = read-out: Monocyte Chemoattractant Protein-1 (MCP1), CCL2 (gene 6347); test: BSK_BF4T_MCP1: BioMAP Diversity Plus: BF4T Assay for Monocyte Chemoattractant Protein-1 (MCP1) Biomarker Activity (AID 2284259); settings: primary human bronchial epithelial cells with fibroblasts
Method in brief: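 MCP-1 ELISA readout taken 24 h after dosing in the BF4T system (bronchial epithelial cells plus dermal fibroblasts). Parallel SRB total-protein staining flagged cytotoxicity; DMSO served as baseline, positive fitting direction.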

[16] = read-out: Intercellular Adhesion Molecule 1 (ICAM1), ICAM1 (gene 3383); test: BSK_BF4T_ICAM1: BioMAP Diversity Plus: BF4T Assay for Intercellular Adhesion Molecule 1 (ICAM1) Biomarker Activity (AID 2284260); settings: primary human bronchial epithelial cells with fibroblasts
Method in brief: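 ICAM-1 levels measured by ELISA after 24 h chemical treatment of bronchial epithelial cell/dermal fibroblast co-cultures, read against DMSO baseline. Overt cytotoxicity checked in parallel cultures by sulforhodamine B staining.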

CD90, THY1 (gene 7070) = test: BSK_BF4T_CD90: BioMAP Diversity Plus: BF4T Assay for CD90 Biomarker Activity (AID 2284262); settings: primary human bronchial epithelial cells with fibroblasts
Method in brief: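 CD90 levels by ELISA after 24 h treatment of human bronchial epithelial cell/dermal fibroblast cultures, analysed versus DMSO. Overt cytotoxicity checked in parallel cultures by sulforhodamine B staining.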

[17] = read-out: Interleukin-8 (IL8), CXCL8 (gene 3576); test: BSK_BF4T_IL8: BioMAP Diversity Plus: BF4T Assay for Interleukin-8 (IL8) Biomarker Activity (AID 2284263); settings: primary human bronchial epithelial cells with fibroblasts
Method in brief: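 Human bronchial epithelial cells with dermal fibroblasts co-culture; IL-8 measured by ELISA 24 hours after dosing, fitted vs DMSO. Cytotoxicity tracked in parallel cultures by SRB total-protein staining.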

[18] = CCTE_Mundy_HCI_Cortical_Synap_Neur_Matur_NeuronCount: CCTE's Synaptogenesis and Neurite Maturation Assay in rat cortical cells for Neuron Count, Mundy Lab (AID 2284242; active = hit-call score of the fitted dose curve at least 0.9, where 1 is the maximum;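 as to AC50: neuron number from Hoechst nuclei and MAP2 staining by high-content imaging; hits reduce neuron count versus DMSO baseline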)
Method in brief: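 Rat cortical cultures; AraC DIV 5; chemical dosing + media change DIV 7 to DIV 12 (288.33 h readout). Fix, Hoechst, anti-MAP2/anti-synaptophysin immunostain; HCI neuron count vs DMSO baseline.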

Measured: AC50

N#CCCNCCC#N
inactive: [1] | [2]

O=S1(=O)CC(Cl)(Cl)C(Cl)(Cl)C1
active: [3] 1.13 µM | [4] 0.703 µM | [5] 2.06 µM | [6] 1.85 µM | [7] 2.62 µM
inactive: [8]

O=C(O)C(F)(F)OC(F)(F)C(F)(F)OC(F)(F)C(F)(F)C(F)(F)C(F)(F)F
active: [6] 43.5 µM and 38.4 µM | [10] 10.9 µM and 17.6 µM | [12] 42.7 µM | CD69, CD69 (gene 969) 40.3 µM | [14] 5.34 µM and 2.49 µM | [15] 8.8 µM and 220 nM | [17] 1.82 µM and 4.77 µM
inactive: [3] | [4] | [5] | [9] | [11] | [12] | [13] | [7] | CD69, CD69 (gene 969) | [16] | [8] | CD90, THY1 (gene 7070)

C=C(C)C(=O)OCCC(F)(F)C(F)(F)C(F)(F)C(F)(F)C(F)(F)C(F)(F)C(F)(F)C(F)(F)F
not listed: [1] | [2] | [18]
inactive: all other assays above

COc1ccccc1NC(=O)CC(C)=O
inactive: [3] | [4] | [5] | [6] | [7] | [8]

C=C1CC/C=C(\C)CC[C@@H]2[C@@H]1CC2(C)C
inactive: [4] | [8]
active: [3] 14.9 µM | [5] 34.7 µM | [6] 23.8 µM | [7] 20 µM

CCCCC(CC)COC(=O)COc1ccc(Cl)cc1C (centres undefined)
active: [1] 50 µM | [18] 11.9 µM

C=C(F)C(=O)OC(C(F)(F)F)C(F)(F)F
inactive: [3] | [4] | [5] | [6] | [9] | [10] | [11] | [12] | [13] | [7] | CD69, CD69 (gene 969) | [14] | [15] | [16] | [8] | CD90, THY1 (gene 7070) | [17]
active: [15] 47.3 µM

O=C(O)C(F)(F)C(F)(F)C(F)(F)C(F)(F)C(F)(F)C(F)(F)C(F)(F)C(F)F
inactive: [3] | [4] | [5] | [6] | [9] | [10] | [11] | [12] | [13] | [7] | CD69, CD69 (gene 969) | [8] | CD90, THY1 (gene 7070) | [17]
active: [9] 2.3 µM | [10] 12.9 µM | CD69, CD69 (gene 969) 0.257 µM | [14] 4.86 µM and 2.55 µM | [15] 2.81 µM and 1.53 µM | [16] 2.59 µM and 3.49 µM

CC1(C)[C@H](C=C(Cl)Cl)[C@H]1C(=O)OCc1cccc(Oc2ccccc2)c1
inactive: [3] | [4] | [5] | [6] | [7] | [8]

c1ccc2c(c1)-c1ccc3ccc4cccc5cc-2c1c3c45
active: [4] 0.709 µM | [6] 0.0918 µM | [7] 1.24 µM
inactive: [3] | [5] | [8]

CCCCCCCC1CCCC1=O (centres undefined)
inactive: [3] | [4] | [5] | [6] | [7] | [8]

CC=CC(=O)C1=C(C)C=CCC1(C)C
inactive: [3] | [4] | [5] | [6] | [7] | [8]

CC(=O)OC(C)(C)C1CC=C(C)CC1 (centres undefined)
inactive: [3] | [4] | [5] | [6] | [7] | [8]

O=S(=O)(O)C(F)(F)C(F)(F)OC(F)(F)C(F)(F)F
not listed: [1] | [2] | [18]
inactive: all other assays above

N[C@@H](CCC(=O)O)C(=O)O
inactive: [1] | [2] | [18]

c1ccc2scnc2c1
inactive: [1]

CC(C)Cc1ccc(C(C)C(=O)O)cc1 (centres undefined)
inactive: [1] | [2] | [18] | [3] | [4] | [5] | [6] | [7] | [8]

OCC(F)(OC(F)(F)C(F)(OC(F)(F)C(F)(F)C(F)(F)F)C(F)(F)F)C(F)(F)F (centres undefined)
active: [3] 3.43 µM and 4.31 µM | [4] 4.97 µM | [6] 3.9 µM | [10] 2.4 µM and 2.03 µM | [11] 4.65 µM | [12] 4.96 µM | [15] 4.19 µM
inactive: [4] | [5] | [6] | [9] | [11] | [12] | [13] | [7] | CD69, CD69 (gene 969) | [14] | [15] | [16] | [8] | CD90, THY1 (gene 7070) | [17]

O=C1OC2(c3ccc(O)cc3Oc3cc(O)ccc32)c2ccccc21
inactive: [3] | [4] | [5] | [6] | [7] | [8]
